# proKLK7 act = proKLK7 (human) activation, primary screen. 0.9% of 370,000 active. activation, % at 7 µM. P49862. AID 652039. purified proKLK7, EDANS-DABCYL substrate fluorescence; 100% is mature enzyme control, 0% vehicle;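 active = activation above the mean of all tested compounds plus 3 SD, computed per campaign excluding outliers beyond control limits, cut at about 13% in these data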
# ADAM17 inh = ADAM17 inhibition, QFRET primary screen | AID 720648 | inhibition, % at 6.95 µM | 0.83% of 370,000 active | P78536 | recombinant ADAM17, EDANS/DABCYL FRET peptide cleavage;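 active = inhibition above the mean of compounds lying between control limits plus 3 SD, set per campaign, cut at about 8.5% in these data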;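 also: 0% = DMSO-only wells as the low control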
# ADAM10 inh = inhibits human ADAM10; O14672; recombinant ADAM10, EDANS/DABCYL FRET peptide cleavage, 3 h; inhibition, % at 7 µM; 0.62% of 370,000 active; AID 720582;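 active = inhibition above a per-campaign cutoff equal to the mean of compounds falling between control-based bounds plus 3 SD, cut at about 20% in these data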;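 also: 0% = DMSO wells while the 100% control is not disclosed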
# Target sequence (O14672 214-748 limits assumed): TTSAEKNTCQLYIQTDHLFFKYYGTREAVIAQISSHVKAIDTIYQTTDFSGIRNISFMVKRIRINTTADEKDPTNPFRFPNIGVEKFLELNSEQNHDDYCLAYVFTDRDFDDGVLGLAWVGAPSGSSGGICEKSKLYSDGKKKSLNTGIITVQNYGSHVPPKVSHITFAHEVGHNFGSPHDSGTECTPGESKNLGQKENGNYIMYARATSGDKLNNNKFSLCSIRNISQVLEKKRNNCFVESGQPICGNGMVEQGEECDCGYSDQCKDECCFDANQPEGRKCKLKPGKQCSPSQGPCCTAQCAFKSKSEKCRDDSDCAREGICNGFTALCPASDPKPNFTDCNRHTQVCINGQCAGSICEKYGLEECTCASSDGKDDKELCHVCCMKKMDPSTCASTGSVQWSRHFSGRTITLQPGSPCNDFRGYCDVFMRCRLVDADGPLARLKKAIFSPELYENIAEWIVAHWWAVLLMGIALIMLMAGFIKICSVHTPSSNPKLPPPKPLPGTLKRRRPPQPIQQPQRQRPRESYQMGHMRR
# rCAG RNA binder = r(CAG) repeat RNA binding. TO-PRO-1 dye displacement fluorescence. AID 651821. 1.3% of 370,000 active. inhibition, % at 3 µM;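 active = inhibition above the plate cutoff, the mean of all test compounds on that plate plus 3 SD, cut at about 35% in these data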;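 also: 0% = DMSO alone and 100% = 100 µM mitoxantrone as full dye displacement; higher means more dye released from RNA so lower well fluorescence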
# MPTP block = blocks calcium-induced mitochondrial swelling; AID 602449; 1.4% of 360,000 active; isolated mouse mitochondria, Ca2+ swelling absorbance, 30 min; inhibition, % at 10 µM;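 active = inhibition of 50% or more, scaled per plate between neutral and stimulator controls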;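 also: 0% = DMSO wells given calcium and 100% = 1 mM EGTA wells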
# DSG3 Ab inh = inhibitors of pemphigus antibody binding to human desmoglein-3 | DSG3-coupled beads, scFv-anti-DSG3-GFP binding, flow cytometry; active compounds read low | 0.48% of 310,000 active | P32926 | binding (percent of control), % at 10 µM;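 active = binding more than 3 SD below its plate's average and above zero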;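 also: hits lower antibody fragment binding to DSG3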
# MPTP counter = mitochondrial membrane potential, counter-screen. shares compounds with MPTP block. isolated mitochondria, Rhodamine 123 fluorescence. inhibition, % at 10 µM. 78% of 5,000 active. AID 624504; in the data active = inhibition above about 22%;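 also: 0% = DMSO vehicle and 100% = positive control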
# rCAG bind conf = r(CAG) RNA repeat binding, confirmation; inhibition, % at 3 µM; TO-PRO-1 dye displacement fluorescence; shares compounds with rCAG RNA binder; 70% of 4,300 active;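 active = inhibition above a per-plate cutoff, the mean inhibition of sample wells plus 3 SD, cut at about 35% in these data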;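 also: loss of TO-PRO-1 fluorescence as compound displaces dye from 1x1 AA loop RNA; 0% = DMSO only wells and 100% = 100 µM mitoxantrone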
# dCAG dye counter = disrupts DNA CAG TO-PRO-1 complex, flagging rCAG hits; shares compounds with rCAG RNA binder; d(CAG) DNA oligo TO-PRO-1 dye displacement, fluorescence; inhibition, % at 3 µM; 94% of 4,300 active; AID 652068;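 active = inhibition above its plate's cutoff, the mean test-well inhibition plus 3 SD, cut at about 4.8% in these data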;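 also: 0% = DNA dye mix with DMSO and 100% = 100 µM mitoxantrone; hits displace the dye from DNA and so lower well fluorescence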
# DNA CAG DR = DNA CAG dye complex inhibition, dose response counter-screen | shares compounds with rCAG RNA binder | DNA CAG/GTC duplex TO-PRO-1 dye displacement fluorescence | IC50, µM | 20% of 250 active; in the data active = IC50 below about 10 µM
# proKLK7 act conf = confirmation of human kallikrein-7 zymogen activators; shares compounds with proKLK7 act; purified proKLK7, EDANS-DABCYL substrate fluorescence; scaled: vehicle 0, mature enzyme 100; activation, % at 7 µM; 68% of 3,200 active;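 active = activation, as change over the incubation, above the mean of all tested compounds plus 3 SD, cut at about 13% in these data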
# EDANS-DABCYL int = optically interferes with EDANS-DABCYL signal, flagging KLK7 hits; shares compounds with proKLK7 act; EDANS-DABCYL substrate fluorescence interference, no enzyme, 4 h; solvent 0%, active enzyme control 100%; activation, % at 7 µM; 80% of 3,200 active; AID 686952;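 active = activation above the all-compound mean plus 3 SD, ignoring values outside control-based bounds, cut at about 4.8% in these data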;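 also: value is the 4 h activation minus the activation read at time zero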
# EDANS interf = EDANS fluorescence interference in dose response, no enzyme; EC50, µM; 20% of 250 active; EDANS-DABCYL peptide fluorescence interference; shares compounds with proKLK7 act;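 active = compounds that raise the fluorescence signal in this interference counterscreen, with EC50 at or below 10 µM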;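 also: intact quenched peptide substrate alone read at 355 nm excitation and 520 nm emission; signal is fluorescence gain from T0 to T4 after four hours at room temperature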
# Starred values were filed as active, the others as inactive; i = inactive; nt = not tested or not shown. In the library only some 4.7% were active in any assay of this set; here they are far more common.
SMILES,proKLK7 act,ADAM17 inh,ADAM10 inh,rCAG RNA binder,MPTP block,DSG3 Ab inh,MPTP counter,rCAG bind conf,dCAG dye counter,others
COc1ccc2c(CN3CCN(c4ccccc4F)CC3)cc(=O)oc2c1,1,-9,-33,6,2,nt,nt,nt,nt,
COc1ccccc1C(=O)N1CCN(C(=O)[C@H]2O[C@@H](n3cnc(C(N)=O)n3)[C@H](O)[C@@H]2O)CC1,1,-4,-11,0,nt,nt,nt,nt,nt,
C/C(CC(=O)Nc1ccc(Cl)c(C(F)(F)F)c1)=N\NC(=O)c1ccccc1O,-3,-2,-6,53*,98*,99,70*,9,4,
CCOc1ccc(NC(=O)CCN2CCN(S(=O)(=O)c3ccc(F)cc3)CC2)cc1,0,-1,1,0,-2,nt,nt,nt,nt,
C=CCN1C(=O)/C(=C/c2ccc(OC(C)=O)c(OCC)c2[N+](=O)[O-])SC1=S,0,6,19,80*,102*,82,65*,42*,12*,
Cc1cc(=O)oc2cc(O)cc(OCc3ccccc3)c12,35*,i,i,9,78*,105,98*,nt,nt,proKLK7 act conf=66*;EDANS-DABCYL int=78*
CC(C)N(CCC(=O)c1ccc2ccccc2c1)Cc1ccccc1,14*,-13,-34,1,99*,nt,-3,nt,nt,proKLK7 act conf=15*;EDANS-DABCYL int=18*
Cc1[nH]n(-c2ccccc2)c(=O)c1N=Nc1c(O)cc(S(=O)(=O)N(C)C)c2ccccc12,1,-4,2,42*,81*,93,42*,89*,67*,
O=C(Nc1c(C(=O)Nc2ccccc2)cnn1-c1ccccc1)c1ccco1,0,1,-4,4,0,102,nt,nt,nt,
O=C(Nc1cccc2c1[nH]c1ccccc12)C(F)(F)F,21*,-4,-16,2,99*,95,87*,nt,nt,proKLK7 act conf=16*;EDANS-DABCYL int=12*;EDANS interf=i
Cc1[nH]c2ccccc2c1/C=C(\C#N)S(=O)(=O)c1ccccc1,14*,5,14,20,72*,100,61*,nt,nt,proKLK7 act conf=-2;EDANS-DABCYL int=-5
COC(=O)[C@]12C[C@H](CC(=O)NCCCN3CCCC3=O)C(=O)N(Cc3ccccc3)C1=C[C@H](C(C)(C)C)O[C@@H]2C,0,0,0,-1,nt,nt,nt,nt,nt,
CCOC(=O)/C(C#N)=N/Nc1ccc(S(=O)(=O)N2CCc3ccccc32)cc1,0,7,6,40*,89*,96,89*,42*,15*,
CC(=O)Nc1ccc(S(=O)(=O)NCCNS(=O)(=O)c2ccc(NC(C)=O)cc2)cc1,0,0,0,1,1,102,nt,nt,nt,
CC(=O)NNC(=S)NC(=O)C(c1ccccc1)c1ccccc1,0,1,2,2,-1,100,nt,nt,nt,
O=C(Nc1cc(S(=O)(=O)N2CCCCC2)ccc1O)c1ccccc1NS(=O)(=O)c1ccc(F)cc1,0,-14,-23,85*,97*,95,71*,87*,57*,
COc1cc(CCc2ccccc2)c(C(=O)O)c(O)c1C/C=C(/C)CCC=C(C)C,0,2,16,93*,87*,102,56*,82*,47*,
CSc1nc2ccc(S(=O)(=O)N3CCOCC3)cc2s1,0,-4,-6,-4,0,98,nt,nt,nt,
O=C(CN1c2ccccc2Sc2ccccc21)NNC(=S)Nc1ccc(Cl)cc1,0,7,15,62*,63*,103,51*,65*,31*,DNA CAG DR=i
Cc1[nH]n(-c2ccccc2)c(=O)c1C(c1ccc(O)c([N+](=O)[O-])c1)c1c(C)[nH]n(-c2ccccc2)c1=O,0,0,5,46*,91*,96,74*,33,7.8*,
COc1ccc(CC(N)c2csc(NC(=O)Nc3ccc(OC)cc3)n2)cc1 (centres undefined),0,5,7,34,11,nt,nt,nt,nt,
C[C@H]1CN(C(=O)OC(C)(C)C)CCN1c1ccc(N2CC[C@H](O)C2)c(C#N)c1,0,-14,-59,0,nt,nt,nt,nt,nt,
Cc1nn(-c2ccccc2)c(Cl)c1/C=N/NC(=O)c1ccccc1NS(=O)(=O)c1cccs1,-1,2,2,76*,88*,102,66*,80*,45*,
O=C(C1CCCN(S(=O)(=O)c2ccc([N+](=O)[O-])cc2)C1)N1CCN(Cc2ccccc2)CC1 (centres undefined),0,1,5,0,nt,nt,nt,nt,nt,
COc1ccc(OC)c(-c2cc(C(=O)Nc3sc4c(c3C#N)CCC(C)C4)c3ccccc3n2)c1 (centres undefined),0,-1,-4,5,1,97,nt,nt,nt,
SMILES,proKLK7 act,ADAM17 inh,ADAM10 inh,rCAG RNA binder,MPTP block,DSG3 Ab inh,MPTP counter,rCAG bind conf,dCAG dye counter,others
Cc1ccc(-n2c(N)c(C#N)c(-c3ccccc3)c(C#N)c2=O)cc1,-3,-1,-1,5,3,102,nt,nt,nt,
c1ccc(CCNc2ccnc3cc4ccccc4cc23)cc1,32*,-385,i,15,101*,125,106*,nt,nt,proKLK7 act conf=-36;EDANS-DABCYL int=-52
COc1ccc(C2SCCN2C(=S)Nc2ccc(Cl)cc2)cc1 (centres undefined),0,-2,-1,3,34,126,nt,nt,nt,
CC(=O)c1c(C)[nH]c(C(=O)NNC(=O)c2ccc(Br)cc2)c1C,0,3,-1,0,0,96,nt,nt,nt,
CCOc1ccc(NC(=O)c2ccccc2NS(=O)(=O)c2ccc(F)cc2)c([N+](=O)[O-])c1,0,3,8,72*,92*,124,94*,73*,36*,
CCCCCc1c2c(cc(O)c1C(=O)O)OC(=O)c1cc(C(=O)CCCC)c(OC)cc1O2,4,6,15,87*,95*,103,57*,88*,61*,
Cc1ccc(C2C3=C(CC(C)(C)CC3=O)OC3=C2C(=O)CC(C)(C)C3)cc1,1,-3,6,-3,1,111,nt,nt,nt,
O=C(Nc1ccc(F)cc1)Nc1nnc(Cc2ccccc2F)s1,0,-2,0,45*,58*,89,77*,18,16*,
